“And” between values parts separate entries of the source, which are not always exact repeats. Equal entries are not always repeated. Results filed as inconclusive are left out. Some structures have more than one record in an assay (separate samples or runs), and their calls can disagree. The source made the active and inactive calls. Unless noted, the call rests on the fitted dose curve; in most records, active means well fitted curve in the direction sought with a large enough effect in the repeat runs; inconclusive means weak or mixed curves; inactive means no such curve, though single readings can be large; an effect the other way counts as inactive or inconclusive.

A short description of assay [1]: qHTS assay for small molecule agonists of the p53 signaling pathway (AID 651631; calls by dose curve; further: nearly all actives have a fitted effect of over 15% in size; further: potency means the concentration at half of the fitted maximal effect). Summed up: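 We treat p53RE-bla HCT-116 cells with compounds for 16 h at 37 °C, add LiveBLAzer B/G FRET substrate for 2 h at room temperature, and measure fluorescence intensity.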
For orientation: qHTS replaces the single test concentration by a dilution series.

Assay [2] in a line: qHTS assay for small molecules that induce genotoxicity in human embryonic kidney cells expressing luciferase-tagged ATAD5 (AID 651632). Further: nearly all actives have a fitted effect of over 15% in size. Summed up:
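Luminescent reporter readout, HEK293T ATAD5-luc line: 16 hr drug exposure (37C, 5% CO2) followed by Amplite, 30 min RT.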

Assay [3] in a line: qHTS assay for small molecule agonists of the p53 signaling pathway - cell viability (AID 651633; calls by dose curve; further: nearly all actives have a fitted effect of over 30% in size; further: potency means the concentration at half of the fitted maximal effect). Summed up: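 Viability counter-read: CellTiter-Glo luminescence (30 min, room temperature) in the same p53RE-bla plates. These plates had been exposed to compounds for 16 h at 37 C.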
The nature of assay [4]: qHTS assay for small molecules that induce genotoxicity in human embryonic kidney cells expressing luciferase-tagged ATAD5 - cell viability (AID 651634; calls by dose curve; further: nearly all actives have a fitted effect of over 25% in size; further: potency means the concentration at half of the fitted maximal effect). Summed up: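 Viability read: CellTiter-Fluor fluorescence, 30 min at 37C. Cells: HEK293T, luciferase-tagged ATAD5. Exposure: 15.5 hr, 37C, 5% CO2, compound or DMSO vehicle.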
Assay [5] can be described thus: qHTS assay for small molecule disruptors of the mitochondrial membrane potential - cell viability (AID 720634; calls by dose curve;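 further: human HepG2 liver cancer cells; series mostly up to about 83 µM; nearly all actives have a fitted effect of over 20% in size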). Summed up: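 HepG2, 1 hr compound, 37 C. ATP luminescence via CellTiter-Glo, 30 min RT, same well as m-MPI.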
Assay [6] can be described thus: qHTS assay for small molecule disruptors of the mitochondrial membrane potential (AID 720635). Further: potency means the concentration at half of the fitted maximal effect. Summed up: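 Mitochondrial membrane potential tracked with Mito-MPS dye, red aggregates (ex 540/em 590 nm) against green monomers (ex 490/em 535 nm). Compound treatment 1 hr at 37C, dye 30 min in HepG2.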
The nature of assay [7]: qHTS assay to test for compound auto fluorescence at 590 nm (red) in HepG2 cells (AID 720674). Summed up: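 1 hr compound incubation on HepG2 cells, 37 C, 5% CO2; plate read ex 540 nm / em 590 nm; intensities reported as Rose Bengal sodium equivalents.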
A short description of assay [8]: qHTS assay to test for compound auto fluorescence at 535 nm (green) in HepG2 cells (AID 720675).
Assay [9] can be described thus: qHTS assay to test for compound auto fluorescence at 460 nm (blue) in HEK293 cells (AID 720678). Further: potency means the concentration at half of the fitted maximal effect. Summed up: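 HEK293 cells (2,000 per well, medium with 10% dialyzed FBS) attached for 4-5 hr at 37C, then received compound and stood overnight at 37C, 5% CO2. Blue fluorescence was read at Ex/Em 405/460 nm and expressed relative to triamterene.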
Assay [10] in a line: qHTS assay to test for compound auto fluorescence at 590 nm (red) in HEK293 cells (AID 720679). Summed up: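 HEK293 cells (2,000/well, medium with 10% dialyzed FBS) attached for 4-5 hr at 37C, received 23 nL compound and were incubated overnight at 37C, 5% CO2. Red fluorescence was then read at 540/590nm Ex/Em, referenced to Rose Bengal sodium.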
Tags describe the fitted curve by direction and shape or compound fluorescence and quenching.

For `CCC(C)C=O` (configuration not stated), the Potency entry in [1], in assay [2], in assay [3], in [4], in [5] and in assay [6] was “inactive” throughout. The Potency entry in assay [9] is “inactive”. The call in assay [7] and in assay [8] was inactive.
In the case of `CC1Cc2ccccc2N1NC(=O)c1ccc(Cl)c(S(N)(=O)=O)c1` (configuration not stated), the Potency result in assay [1], in assay [2], in [3], in [4], in [5] and in assay [6] was “inactive” each time. Also, the Potency entry in assay [9] is “inactive”. The compound was classed as inactive in [7] and in assay [8].
For `C[C@@H]1O[C@@H](OC[C@H]2O[C@@H](Oc3c(-c4ccc(O)c(O)c4)oc4cc(O)cc(O)c4c3=O)[C@H](O)[C@@H](O)[C@@H]2O)[C@H](O)[C@H](O)[C@H]1O`, the Potency result in assay [1], in assay [2], in assay [3], in assay [4], in [5] and in assay [6] was “inactive” in each case. The Potency result in [9] is “inactive”. Further, the result in assay [7], in [8] and in assay [10] was inactive.
As for `OC[C@@H](O)[C@@H](O)[C@H](O)[C@@H](O)CO`, the Potency entry in assay [1], in assay [2], in assay [3], in assay [4], in [5] and in assay [6] was “inactive” each time. Moreover, in assay [9], the Potency result was “inactive”. Further, the compound was called inactive in assay [7], in [8] and in [10].
In the case of `Cc1ccc(C)c(C)c1`, the Potency result in [1], in [2], in assay [3], in assay [4], in assay [5] and in [6] was “inactive” throughout. The Potency result in [9] is “inactive”. The result in assay [7] and in assay [8] was inactive.
For `OC[C@@H](O)[C@H](O)[C@H](O)[C@@H](O)CO`, the Potency entry in [1], in assay [2], in assay [3], in assay [4], in assay [5] and in assay [6] was “inactive” throughout. Further, the Potency entry in assay [9] was “inactive”. For the same compound, the compound was called inactive in [7] and in assay [8].
`O=C(c1cc(O)c(O)c(O)c1)c1ccc(O)c(O)c1O`: the Potency was 54.3 µM (active) in assay [1]; 54.3 µM (active) in assay [3]; 54.3 µM (active) and 54.5 µM (active) in assay [4]; 30.5 µM (active) and 19.3 µM (active) in assay [6]. Further, the Potency result in assay [2], in assay [5] and in assay [9] was “inactive” throughout. Moreover, the result in assay [7] and in [8] was inactive.
On to `C=C(C)C(=O)OCC(CC)(COC(=O)C(=C)C)COC(=O)C(=C)C`, for which the Potency entry in assay [1], in assay [2], in assay [3], in assay [4], in assay [5] and in [6] was “inactive” in each case. The Potency result in assay [9] is “inactive”. Also, the call in assay [7] and in [8] was inactive.
As to `CNC[C@H](O)[C@@H](O)[C@H](O)[C@H](O)CO`, the Potency result in [1], in assay [2], in assay [3], in assay [4], in assay [5] and in assay [6] was “inactive” each time. In [9], the Potency entry was “inactive”. The call in assay [7], in assay [8] and in assay [10] was inactive.
In the case of `CS(=O)(=O)c1ccc([C@@H](O)[C@@H](CO)NC(=O)C(Cl)Cl)cc1`, the Potency entry in [1], in assay [2], in [3], in assay [4], in assay [5] and in assay [6] was “inactive” in each case. The Potency result in assay [9] was “inactive”. Besides, the outcome in [7] and in assay [8] was inactive.
In the case of `NCc1cccc(CN)c1`, the Potency entry in assay [1], in [2], in [3], in assay [4], in assay [5] and in [6] was “inactive” each time. For the same compound, the Potency entry in assay [9] is “inactive”. Further, the compound was called inactive in assay [7] and in [8].
Regarding `c1ccc2[nH]cnc2c1`, the Potency result in assay [1], in assay [2], in assay [3], in assay [4], in assay [5] and in assay [6] was “inactive” in each case. For the same compound, the Potency result in [9] is “inactive”. In addition, the result in assay [7], in assay [8] and in assay [10] was inactive.
On to `CC(=O)CCc1ccccc1`, for which the Potency entry in [1], in assay [2], in assay [3], in assay [4], in [5] and in assay [6] was “inactive” throughout. For the same compound, the Potency entry in assay [9] was “inactive”. The outcome in assay [7], in assay [8] and in assay [10] was inactive.
Take `CCCCCCCCC`: the Potency entry in assay [1], in [2], in assay [3], in assay [4], in assay [5] and in [6] was “inactive” each time. Besides, in assay [9], the Potency result is “inactive”. For the same compound, the call in assay [7], in assay [8] and in assay [10] was inactive.
With `CC(=O)Nc1ccc(C(=O)O)cc1`, the Potency entry in [1], in assay [2], in [3], in assay [4], in assay [5] and in assay [6] was “inactive” each time. Besides, the Potency result in assay [9] is “inactive”. The outcome in assay [7] and in [8] was inactive.
For the compound `Nc1nc2ncc(CNc3ccc(C(=O)N[C@@H](CCC(=O)O)C(=O)O)cc3)nc2c(=O)[nH]1`, the Potency entry in assay [1], in assay [2], in assay [3], in assay [4], in assay [5] and in assay [6] was “inactive” throughout. The outcome in assay [7] and in assay [8] was inactive. Further, in assay [9], the Potency is 44.7 µM [fluorescent] (active).
On to `Oc1c(Cl)cc(Cl)c(Cl)c1Cl`, for which the Potency in assay [1] was 16.9 µM (active); in assay [3] it was “inactive and 61.1 µM (active)”; in assay [6] it was 11.9 µM (active) and 19.3 µM (active). The Potency entry in assay [2] and in [9] was “inactive” in each case. Moreover, the compound was called inactive in assay [7] and in assay [8].
As to `Cc1cc(Cc2ccc(N)c(C)c2)ccc1N`, the Potency result in assay [1], in assay [2], in assay [3], in [4] and in assay [9] was “inactive” each time. Further, the outcome in [7], in assay [8] and in assay [10] was inactive.
In the case of `O=C(O)c1cc(-c2ccccc2)nc2ccccc12`, the Potency entry in [1], in [2], in [3], in assay [4], in [5] and in assay [9] was “inactive” in each case. The result in assay [7], in assay [8] and in assay [10] was inactive.
For the compound `S=c1nc[nH]c2nc[nH]c12`, the Potency in [1] is 8.41 µM (active) and 5.31 µM (active); in assay [3], 1.88 µM (active) and 1.19 µM (active). For the same compound, the Potency result in assay [2], in assay [4], in assay [5], in assay [6] and in [9] was “inactive” each time. Further, the call in [7], in [8] and in assay [10] was inactive.
With `CCCCCCOC(C)=O`, the Potency entry in assay [1], in assay [2], in assay [3], in assay [4], in [5] and in assay [6] was “inactive” in each case. In addition, the Potency entry in assay [9] was “inactive”. In addition, the outcome in assay [7], in assay [8] and in assay [10] was inactive.
In the case of `C[C@@H](O)[C@H]1C(=O)N2C(C(=O)O)=C(S[C@@H]3CN[C@H](C(=O)N(C)C)C3)[C@H](C)[C@H]12`, the Potency entry in assay [1], in [2], in [3], in [4], in [5] and in [9] was “inactive” throughout. The call in assay [7] and in assay [8] was inactive.

The values are drawn from PubChem BioAssay (Tox21).
